Our source for the growth values is PubChem BioAssay (NCI).

This is part of a sample that, as a whole, favours compounds with a hit. Of some 83,000 tested, about 20% had one in any assay.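 Compound tested at a single concentration for 48 hours in 96-well plates; a percent growth value below 10 was scored as active.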 Calls of active or inactive are those of the source.

The experiment has as its system CCRF-CEM leukemia. The experiment is described as follows: NCI-60 one-dose screen, 48 h (100 = growth as untreated, 0 = no growth, -100 = all killed). To be noted: 10 µM unless noted.
On to `Cc1ccc(NC(=O)c2ccc(CN3CCN(C)CC3)cc2)cc1Oc1ccc(-c2[nH]nc3ncnc(N)c23)cc1`, for which the growth was 59.5% (inactive).

In the case of `CCCn1cnc2c(c1=N)C(c1ccc(Cl)cc1)c1sc3c(C)cccc3c1O2` (stereo unspecified), the growth was 3.96% (active).

With `C=C(C=O)[C@@H]1CC[C@]2(C)[C@H](CC=C3[C@H]4[C@@H](C)[C@H](C)CC[C@]4(C(=O)OC)CC[C@]32C)[C@@]1(C)CCC#N`, the growth is 10.7% (inactive).

For the compound `NC(N)=Nc1ccc(Oc2cccc(NC(N)=Nc3ccc(I)cc3F)c2)cn1`, the growth is 43.2% (inactive).

Regarding `Cc1occc1-c1nc2s/c(=C/c3ccc(-c4cc(C(F)(F)F)ccc4Cl)o3)c(=O)n2n1`, the growth was 117% (inactive).

On to `C[C@H]1c2[nH]c3ccccc3c2C[C@H]2C(=O)N(CCCCCCC(=O)NO)CC(=O)N21`, for which the growth was 36.9% (inactive).

For `COc1ccc(-c2cc(-c3ccc(Cl)cc3)c(C#N)c(=O)n2Cc2ccc(C(=O)O)cc2)cc1`, the growth is 30.7% (inactive).

Take `O=C1[C@H]2Cc3c([nH]c4ccccc34)[C@@H](c3ccc(Cl)cc3)N2C(=O)CN1C1CCN(Cc2ccccc2)CC1`: the growth was 43.3% (inactive).

For the compound `CCCCNNC(=O)c1ccc(-c2cccc(F)c2F)cc1`, the growth was 27.4% (inactive).

Take `CC1(C)CC[C@]2(C(=O)N3CCOCC3)CC[C@]3(C)C(=CC[C@@H]4[C@@]5(C)C/C(=C/c6ccccn6)C(=O)C(C)(C)[C@@H]5CC[C@]43C)[C@@H]2C1`: the growth is 44.5% (inactive).

In the case of `O=S(=O)(NCCNc1nccc(-n2cnc3ccccc32)n1)c1ccc(Br)cc1`, the growth was 101% (inactive).

As to `CC1(C)CC[C@]23CC[C@]4(C)[C@H](CC[C@@H]5[C@@]6(C)CCCN(CO)C(C)(C)[C@@H]6CC[C@]54C)[C@H]2[C@H]1OC3`, the growth was 58.5% (inactive).

With `O=C1[C@H]2Cc3c([nH]c4ccccc34)[C@@H](c3ccc(Br)cc3)N2C(=O)CN1C1CCN(CC2CCCCC2)CC1`, the growth was -27.9% (active).

As to `COc1ccc([C@H]2c3[nH]c4ccccc4c3C[C@H]3C(=O)N(C4CCN(Cc5c(Cl)cccc5Cl)CC4)CC(=O)N23)c(OC)c1`, the growth was 94.6% (inactive).

`NS(=O)(=O)c1ccc(Nc2nc(Nc3ccccc3)nc3nnc(SCC(=O)NC4CCCCC4)n23)cc1`: the growth is 101% (inactive).

Consider `O=C(NNc1nc2cc(F)ccc2n2c(CN3CCC(O)C3)ccc12)c1cnccn1` (stereo unspecified), for which the growth is 10.3% (inactive).

Regarding `CCN(CC)c1cn(-c2ccc(S(N)(=O)=O)cc2)nn1`, the growth is 106% (inactive).

Regarding `O=[N+]([O-])c1cc(/C=N/Nc2nc(N/N=C/c3ccc(Cl)c([N+](=O)[O-])c3)nc(N3CCCCC3)n2)ccc1Cl`, the growth is 61.3% (inactive).

`COc1ccc(COc2ccc(/C=C3\C(=O)Nc4ccccc43)cc2OC)cc1`: the growth was 104% (inactive).

As to `CCNC(=O)Oc1ccc(/C(=C(/C)c2ccccc2)c2ccc(OCCN3CCCCCC3)cc2)cc1`, the growth was 7.24% (active).

In the case of `COc1cc(/C=N/NC(=O)c2cn(C3CC3)c3c(OC)c(N4CC5CCCNC5C4)c(F)cc3c2=O)ccc1O` (stereo unspecified), the growth is 2.53% (active).

`CC(C)c1ccc(NCc2cn(-c3ccc(C(=O)O)cc3)nc2-c2cc(C(F)(F)F)cc(C(F)(F)F)c2)cc1`: the growth was 74.8% (inactive).

As for `C[C@@H]1C[C@H]2C(=O)O[C@@H](C)C(NC(=O)[C@H](Cc3cc(F)cc(F)c3)NC(=O)Nc3ccc(Cl)cc3F)C(=O)N3CCC[C@H]3C(=O)N3CCCC[C@H]3C(=O)N[C@@H](CO)C(=O)N2C1` (stereo partly specified), the growth was 32.7% (inactive).

With `CC(=O)O[C@@H]1C(=O)N(c2cnccn2)[C@H]1c1ccccc1[N+](=O)[O-]`, the growth was 12.3% (inactive).

With `C=C1CC[C@@H]2[C@]3(C)COC(c4ccccc4)O[C@@H]3CC[C@@]2(C)[C@@H]1C/C=C1/C(=O)OC[C@H]1O` (stereo partly specified), the growth is 9.03% (active).

`Nc1nc(-c2cccc([N+](=O)[O-])c2)c(N=Nc2cccc([N+](=O)[O-])c2)s1`: the growth was 95.2% (inactive).

For the compound `Nc1cc(F)ccc1NC(=O)c1ccc(NC(=O)C/C=C/c2cccnc2)cc1`, the growth was 24.6% (inactive).

`CCc1nn2c(C)cc(C)nc2c1Cc1ccc(/C=C/CN2CCN(CCOCCOCCN3CCN(C/C=C/c4ccc(Cc5c(CC)nn6c(C)cc(C)nc56)cc4)CC3)CC2)cc1`: the growth was -10.2% (active).

Regarding `COc1ccc(NC(=O)CSc2nnc(-c3ccc4nc(-c5ccccc5)[nH]c4c3)o2)cc1`, the growth was 91.6% (inactive).

As for `COc1ccc(N2C(=O)c3cc(Cl)ccc3NC2SCc2ccccc2)cc1` (stereo unspecified), the growth is 92.2% (inactive).

For the compound `O=C(CSc1nc2ccccc2c(=O)n1-c1ccccc1)Nc1ccc(-c2nc3ccc([N+](=O)[O-])cc3[nH]2)cc1`, the growth is 22.1% (inactive).

Consider `O=C(NCCn1ccnc1)c1ccc(-c2nc3ccc4[nH]ncc4c3c3c2CCCC3)cc1`, for which the growth is 19.5% (inactive).

With `CCCC(=O)NC(c1cccnc1)c1cc(C(C)(C)C)c2cccnc2c1O` (stereo unspecified), the growth is 9.16% (active).

Consider `NC(N)=Nc1ccc(Oc2cccc(Nc3ccc(Cl)cc3)c2)cn1`, for which the growth was -6.22% (active).

In the case of `O=C(CN1CCN(c2cc(=O)[nH]c3ccc(F)cc23)CC1)Nc1ccc(Cl)cc1`, the growth is 98.2% (inactive).

For the compound `C=C(C=O)[C@@H]1CC[C@]2(C)[C@H](C(=O)C=C3[C@H]4C[C@](C)(C(=O)OC)CC[C@]4(C)CC[C@]32C)[C@@]1(C)CCC#N`, the growth is 10.2% (inactive).
